The values below come from PubChem BioAssay AID504465 (National Center for Advancing Translational Sciences (NCATS), 2011).

The campaign covered roughly 2,100 compounds. About 210 (10%) were called active. About 53% were inconclusive and are not listed. The list shows a part of the results. Unmarked numbers belong to inactive results. Calls come from the whole dose curve; as a rule, active = well fitted inhibition curve with a large enough effect; inconclusive = small, poorly fitted or top-dose-only effect, or effect the other way; inactive = no such curve, though single readings can be large or run the other way.
Potency is the fitted concentration of half-maximal effect.

The experiment is described as follows: IN Cell qHTS Assay for Inhibitors of the mTORC1 Signaling Pathway in MEF (Tsc2-/-, p53-/-) Cells: Sytravon. Note: nearly all actives have a fitted effect of over 60% in size. The note with it: phospho-rpS6 immunofluorescence, 24 h; series mostly up to 38.3 µM; activity, negative = inhibition: at the top concentration. The method, boiled down: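 Immunofluorescence of rpS6 phosphorylation (Ser235/236) in mouse embryonic fibroblasts lacking Tsc2 and p53, after 24 h compound exposure; Hoechst-normalized signal imaged, each well scored as % active cells relative to rapamycin (7.5 nM) and DMSO controls.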
As for `Cc1c(C(=O)OC2CCC(C)CC2)[nH]c2c1C(=O)CC(c1ccc(F)cc1)C2` (stereo not given), the “activity, negative = inhibition” value is -18.9%.
`COc1ccc(C(=O)Nc2cc(-c3nc4ccccc4s3)ccc2OC)cc1`: the “activity, negative = inhibition” value is -10.3%.
On the same count and under the same terms, the value for `Cn1c(=O)c2c(-c3ccc(Br)cc3)n(Cc3ccc(F)cc3)cc2n(C)c1=O` was -79.2%; that for `CC(C)CN(CC(C)C)c1nnc(NC(=O)Nc2cccc(C(F)(F)F)c2)s1` was 2.09%.
Take `O=C(Nc1cccs1)Nc1cc(C(F)(F)F)ccc1Cl`: the Potency is 9.27 µM (active).
For `COc1ccc(Nc2cc(C(=O)NCCCN(C)Cc3ccccc3)c3ccccc3n2)cc1`, the “activity, negative = inhibition” value was 0%.
The same measure, in the same setting: the value for `COc1ccc(OC2CCN(S(=O)(=O)c3ccc(OC)cc3)CC2)cc1` was -7.91%; that for `CCOC(=O)Cn1c(=O)n(C2CCCCC2)c2nc(-c3cccc(C)c3)nc(C(N)=O)c21` was -0.928%.
As to `Cc1cccc(-c2nc3cc(NC(=O)Cc4ccc(Cl)cc4)ccc3o2)c1`, the “activity, negative = inhibition” value is -15.8%.
`CCCCS(=O)(=O)c1oc(-c2ccc(F)cc2)nc1S(=O)(=O)c1ccccc1`: the Potency is 4.14 µM (active).
With `COc1ccc(NC(=O)CCS(=O)(=O)c2nc(-c3cccs3)cc(C(F)(F)F)n2)cc1OC`, the Potency is 16.5 µM (active).
Still for that read-out and setting: the value for `COC(=O)C1=C(C)N(C(C)C)C(=O)C1(NC(=O)c1ccc(C(C)(C)C)cc1)C(F)(F)F` (stereo not given) was 20.7 µM (active).
With `O=C(NCCCN1CCN(c2ccccc2F)CC1)c1nnc(Cc2ccc(Cl)cc2Cl)o1`, the “activity, negative = inhibition” value was -19.5%.
`Cn1cc(-c2cc3n(n2)CCC(=O)N3CC(=O)NCc2ccc(Cl)cc2)c2ccccc21`: the “activity, negative = inhibition” value is -1.06%.
In the case of `Cc1ccccc1OCc1cc(=O)n2c(-c3ccccc3)csc2n1`, the “activity, negative = inhibition” value is 7.14%.
For `N#Cc1ccccc1S(=O)(=O)N1CCC(Oc2ccc(-n3cnnn3)cc2)CC1`, the “activity, negative = inhibition” value was -17.1%.
The same measure, in the same setting: the value for `O=C(Cn1c(=O)c2cccn2c2ccc(F)cc21)NCc1cccc(Cl)c1` was -24.6%.
`Cc1ccc(Cl)cc1N1CCN(C(=O)c2cnn(-c3ccc(Cl)cc3)c2C2CCNCC2)CC1`: the Potency was 13.1 µM (active).
Consider `COc1cccc(-n2ccnc2SCC(=O)Nc2nc3ccc(C)cc3s2)c1`, for which the “activity, negative = inhibition” value is -25%.
For the compound `CCS(=O)(=O)c1ncc(Cl)c(C(=O)N(Cc2ccccc2)Cc2ccco2)n1`, the Potency was 3.69 µM (active).
Take `Cc1ccccc1CS(=O)(=O)c1ncc(Cl)c(C(=O)Nc2nnc(C(C)C)s2)n1`: the Potency is 13.1 µM (active).
For the compound `Cc1cccc(Cn2c(CNC(=O)c3ccccc3)nc3ccccc32)c1`, the “activity, negative = inhibition” value was -18.5%.
Same read-out and setting: the same measure for `COc1ccc(Br)c(C(=O)Nc2cc3c(cc2N2CCCC2)n(C)c(=O)c(=O)n3C)c1`: 0.892%.
As for `Cc1ccc(NC(=O)CCS(=O)(=O)c2ccc3nc(C)sc3c2)cc1`, the “activity, negative = inhibition” value was -26%.
Still for that read-out and setting: the same measure for `O=C(CCn1cnc2onc(-c3ccc(F)cc3)c2c1=O)Nc1ccc(F)c(Cl)c1`: 1.08%; for `CCOc1ccc(OCC)c(NC(=O)Cn2nc(CC)n3c(cc4sccc43)c2=O)c1`: 4.76%.
On to `CCOC(=O)c1cnc2c(Cl)cc(Cl)cc2c1Nc1cc(C(=O)O)ccc1C`, for which the “activity, negative = inhibition” value was -7.51%.
Regarding `CCCNC(=O)C1CCN(Cc2cc3ccccc3n2Cc2ccccc2)CC1`, the “activity, negative = inhibition” value is -17.9%.
The same measure, in the same setting: the same measure for `Cc1cccc(C(CC(=O)NCC2(c3ccccc3)CCCC2)c2ccccc2)c1O` (stereo not given): -74%.
On the same count and under the same terms, the value for `Fc1ccc(C(NCCc2ccccc2)c2nnc(-c3ccccc3Cl)o2)cc1` (stereo not given) was -3.75%; that for `CCSc1nc2ccccc2c(OCc2cc(C(=O)OC)ccc2OC)c1C(=O)OC` was -27.8%.
With `CS(=O)(=O)c1ncc(Cl)c(C(=O)N2CCN(c3cccc(Cl)c3)CC2)n1`, the Potency is 0.521 µM (active).
Take `CCN(c1ccccc1)S(=O)(=O)c1ccc(NC(=O)c2nc(S(C)(=O)=O)ncc2Cl)cc1`: the Potency is 2.07 µM (active).
On to `CC1=Nc2cc(C(=O)NC3CCCC3)ccc2Sc2ccc(C)cc21`, for which the “activity, negative = inhibition” value was -15%.
On the same count and under the same terms, the same measure for `CCc1ccc(NC(=O)CSc2nc3n[nH]c(C)c3c(=N)n2-c2ccc(C)cc2)cc1`: 0%; for `COc1cccc(Nc2sc(C(=O)c3ccc(F)cc3)c(N)c2C(=O)NCc2ccc(C)cc2)c1`: 0%; for `COCCn1c(=O)[nH]c2cc(C(=O)N3CCN(c4ccc(Cl)cc4)CC3)ccc2c1=O`: 29.5%.
As for `COc1ccc(-c2nc(CN3CCC(C(=O)NCCCN4CCN(c5ccccc5F)CC4)CC3)c(C)o2)cc1OC`, the Potency was 13.1 µM (active).
For `Cc1ccccc1-c1nc(SCC(=O)N(C)c2ccccc2)c2c(=O)n(C)c(=O)n(C)c2n1`, the “activity, negative = inhibition” value was 9.38%.
As for `Cc1ccc(Cn2c(=O)n(CCCCC(=O)NCc3ccccc3Cl)c(=O)c3ccccc32)cc1`, the “activity, negative = inhibition” value is -34.5%.
`CCn1c(=N)n(CCOc2ccc(Br)cc2)c2ccccc21`: the Potency is 6.56 µM (active).
Turning to `CCC1CCCCN1CCCNC(=O)c1c(C)oc2ncn(CC(C)C)c(=O)c12` (stereo not given), the “activity, negative = inhibition” value is -3.66%.
On the same count and under the same terms, the value for `COc1ccc(NC(=O)CN2C(=O)C(=O)c3ccccc32)c(OC)c1` was -5%; that for `COc1ccc(NC(=O)C2CCCN(S(=O)(=O)c3cccc4nonc34)C2)cc1Cl` (stereo not given) was 20.3%; that for `CCCN1CCN(c2ncnc3sc(C(=O)Nc4ccc(OC(F)(F)F)cc4)c(C)c23)CC1` was -14.8%.
